# From PubChem
# Most compounds without a hit are left out; they make up all but 1.5% or so of the library.
# PV pol inh = poliovirus RdRp elongation inhibitors, primary screen, biochemical, fluorescence polarization, total intensity | Genome polyprotein (Poliovirus type 1 (strain Mahoney)), P03300 | poliovirus polymerase elongation; stronger effect = lower value | % elongation, % (compound at 16.7 µg/mL) | 0.66% of 150,000 active | AID 588519, 2011; in the data active = % elongation below about 90%
# Target sequence (P03300 1749-2209 limits assumed): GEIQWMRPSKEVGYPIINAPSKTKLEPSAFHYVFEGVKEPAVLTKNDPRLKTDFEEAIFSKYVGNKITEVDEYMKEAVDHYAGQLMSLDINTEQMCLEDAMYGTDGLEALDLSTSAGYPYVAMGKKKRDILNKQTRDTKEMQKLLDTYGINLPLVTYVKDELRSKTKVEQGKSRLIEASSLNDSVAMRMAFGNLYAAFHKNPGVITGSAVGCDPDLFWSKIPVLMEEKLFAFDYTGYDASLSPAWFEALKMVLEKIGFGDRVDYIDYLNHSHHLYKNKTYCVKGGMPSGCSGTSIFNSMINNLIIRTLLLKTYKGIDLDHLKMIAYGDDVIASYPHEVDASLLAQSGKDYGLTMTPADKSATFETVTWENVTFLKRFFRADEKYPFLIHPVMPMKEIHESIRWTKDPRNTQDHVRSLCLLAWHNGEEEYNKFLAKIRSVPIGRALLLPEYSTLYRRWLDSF
# Mtb MbtI inh = MbtI salicylate synthase inhibitors, primary screen, biochemical, fluorescence intensity | 0.89% of 100,000 active | AID 493033, 2011 | purified MbtI enzyme, fluorescence intensity read-out | inhibition, % (concentration not given with the values); in the data active = inhibition mostly above about 56%, no sharp cut-off; inactive = mostly below about 77%
# Mtb MenB inh = M. tuberculosis MenB inhibitors, primary screen, biochemical, absorbance | inhibition, % (concentration not given with the values) | AID 540299, 2011 | 0.43% of 100,000 active | 1,4-dihydroxy-2-naphthoyl-CoA synthase (Mycobacterium tuberculosis (strain ATCC 25618 / … | MenB enzyme assay, absorbance read-out; in the data active = inhibition above about 21%, passing the limit was not always enough
# A number is an active result; 0 = inactive; - = no result shown.
SMILES,PV pol inh,Mtb MbtI inh,Mtb MenB inh
NS(=O)(=O)c1ccc(-n2ncc(Cl)c(Cl)c2=O)cc1,86,0,0
O=C(C1CC(=O)N(C2CCCC2)C1)N1CCC(c2nc3ccccc3s2)CC1 (stereo unspecified),0,0,0
O=C(O)Cn1c2c(c3ccccc31)CSc1ccc(Cl)cc1-2,0,96,0
CC(=O)Oc1c(O)ccc2c(C)cc(=O)oc12,0,0,0
O=C(Nc1ccc(C(=O)NCC2CCCO2)cc1)C1=CSCCO1 (stereo unspecified),0,0,0
O=C(O)COc1ccccc1,0,0,0
C#CCn1c(=NC(=O)C2COc3ccccc3O2)sc2cccc(OC)c21 (stereo unspecified),0,0,0
O=C1/C(=N/NC(=O)C2COc3ccccc3O2)c2cccc3cccc1c23 (stereo unspecified),0,0,0
CCOC(=O)C(C)Sc1nnc(-c2ccc(F)cc2)o1 (stereo unspecified),0,0,0
Cc1nc(-c2c(C)[nH]c3ccccc23)cs1,89.0,86.5,0
O=C(CSC1=NCCc2ccccc21)c1ccccc1Cl,68,0,0
CCOC(=O)c1cc(C(=O)O)nn1C,0,0,28
O=S(=O)(Nc1nccs1)c1ccccc1,0,0,0
COc1ccccc1NS(=O)(=O)c1ccc2oc(=S)n(CN3CCCC3)c2c1,0,0,0
COC(=O)CSc1nc2ccc(C(C)C)cc2cc1C#N,0,0,0
O=C(Nc1ccc2nc(C3CC3)n(Cc3ccccc3)c(=O)c2c1)C1CC1,0,0,33
CC(C)(C)C(=O)Nc1ccc2c(c1)OCO2,0,0,-
O=C(OCc1c(F)cccc1Cl)c1ccc(Cl)cc1,0,0,0
CCc1ccccc1NC(=S)Nc1ccc(Oc2ccc(Cl)cc2)cc1,0,0,0
NC(=O)c1ccc(NC(=O)CSC(=O)c2ccccc2)cc1,0,70,-
CCCn1c2c(c(O)c(C(=O)Nc3ccccc3F)c1=O)CCCC2,0,0,48
COc1cccc(C=C2C(=O)N(C)C(=S)N(C)C2=O)c1OC,0,93,0
Oc1ccc2ccccc2c1/C=N/NC1=NCCC1,0,0,0
CCOC(=O)C1=C(CSc2nnc3n(-c4ccccc4)c(=O)c4ccccc4n23)NC(=O)NC1C (stereo unspecified),0,0,0
O=C(NCC1CCN(Cc2ccc(Cl)cc2)CC1)c1[nH]nc2c1COc1ccccc1-2,0,0,0
SMILES,PV pol inh,Mtb MbtI inh,Mtb MenB inh
Cc1cc(C)cc(NC(=O)Cn2c(-c3cncs3)nc3ccccc32)c1,0,-,-
Cc1c(-c2c(Cl)cccc2Cl)noc1C(=O)CN=S(C)(=O)c1ccc(C(F)(F)F)cn1 (stereo unspecified),0,0,0
O=S(=O)(CC(O)COc1ccccc1)c1ccccn1 (stereo unspecified),0,-,0
COc1cc(C(=O)Nc2nnc(CC(C)(C)C)s2)cc(OC)c1OC,0,-,-
Cc1ccccc1C=C1C(=O)N(C)C(=S)N(C)C1=O,0,72,0
COc1cccc2c(C)cc(=O)[nH]c12,0,0,-
C=CCN1C(=O)NC(=O)/C(=C/c2ccco2)C1=O,0,98,0
COC(=O)Cn1c(C(=O)OC)cc2c1ccn2C,0,0,33
CN1C/C(=N\S(=O)(=O)c2ccccc2)N(C)C1=O,0,0,0
CCc1ccc(S(=O)(=O)/N=C2\C=CC(=O)c3ccccc32)cc1,74,0,0
Cc1occc1-c1nnc(SCCCC(=O)N2CCOCC2)n1-c1ccccc1,0,0,0
CC12COC3(C(=O)N4CCCCC4)CC1CCC32C (stereo unspecified),0,0,-
CCOC(=O)c1cc(C(=O)OCC)n(C)n1,0,-,0
Cc1cccc(NC(=O)CSc2ccc(-c3ccccn3)nn2)c1,0,-,-
CN(C(=O)CSc1nncn2c1cc1occc12)c1ccccc1,0,-,-
Oc1ccc(NC(=S)Nc2ccc(O)cc2)cc1,0,0,0
CNC(=O)c1sc(CN2C(=O)c3ccccc3S2(=O)=O)nc1C,65,92,0
Clc1cccc(CNCc2cccs2)c1,0,0,38
N#CC(C(=O)COc1ccccc1)c1ccccc1 (stereo unspecified),0,54.0,0
CC(NC1CC(C)N(C)CC1C)c1ccccc1 (stereo unspecified),0,0,0
O=C1CCCC1Sc1nnnn1-c1ccccc1 (stereo unspecified),0,0,0
O=C1CCCCCN1Cc1nnc(SCCN2C(=O)c3ccccc3C2=O)o1,0,0,0
Cc1ccc(C(=O)O)cc1-n1c(C)ccc1C,-,0,-
COC(=O)c1c(-c2cccs2)csc1NC(=O)COc1ccccc1,66,-,-
Cc1ccc(-c2ccc(/C=C3/SC(=S)N(C)C3=O)o2)cc1Cl,0,0,0
SMILES,PV pol inh,Mtb MbtI inh,Mtb MenB inh
O=C1C(c2c(O)[nH]c3ccccc23)=Nc2ccccc21,0,0,0
COc1ccc(CCNC(=S)N2CCCC2)cc1OC,0,0,0
CCN(CC)CCNCc1ccc(-c2ccccc2)o1,0,0,33
CC(C)(C)SCC(=O)Nc1nc(-c2cccs2)c(-c2cccs2)s1,0,0,0
CCN1C(=O)C(=Cc2ccc(OC(F)F)cc2)C(=O)N(CC)C1=S,0,54,0
Cc1cc(=O)oc2ccc(O)cc12,0,0,0
NC(=S)CC(=O)Nc1ccccc1,0,93,0
O=S(=O)(NCC(c1cccs1)S(=O)(=O)c1ccccc1)c1ccc(F)c(C(F)(F)F)c1 (stereo unspecified),0,-,-
COc1ccc(-c2noc(N(C)CC(=O)Nc3ccc(Oc4ccccc4)cc3)n2)cc1,0,0,0
O=c1c(=NO)c(=O)c2ccccc12,32,0,0
CNc1ccc(O)cc1,59,101,-
COc1cccc(NC(=O)N(Cc2nc3ccccc3c(=O)[nH]2)C2CCCCC2)c1,0,0,0
O=C1CCCCCN1Cc1n[nH]c(=S)o1,82,74,0
CCOC(=O)c1c(NC(=O)CSc2nc(-c3ccc(OC)cc3)cc(C(F)(F)F)n2)sc(C)c1C,86.0,-,-
CCOC(=O)c1cc2occc2n1CC(=O)N1CCCCC1,0,0,0
Nc1cccc2nonc12,0,0,0
CCCNS(=O)(=O)c1ccc(CCC(=O)NC2CCCC2)cc1,0,0,0
CC(=O)Nc1ccc(C(=O)O)cc1,0,0,0
CCOCCCNc1nc2ccccc2n2c(CC)nnc12,0,-,-
N/C(=N\O)c1cccc(/C(N)=N/O)n1,0,-,47.3
CC1(C)CC(=O)C=C(NCCc2ccccc2)C1,0,0,33
Cc1ccc(S(=O)(=O)Nc2ccc(-c3nc4ccccc4o3)cc2)cc1,0,-,0
Cc1ccc(SC(C)C(=O)Nc2ccc(CC#N)cc2)cc1 (stereo unspecified),0,0,0
CC(C)CC(=O)OCc1ccc(Cl)c(Cl)c1,0,0,-
CCO/C=N/S(=O)(=O)c1ccccc1,0,0,0
SMILES,PV pol inh,Mtb MbtI inh,Mtb MenB inh
COc1cccc(N2C(=O)CC(n3nc(Nc4cccc(C)c4)sc3=S)C2=O)c1 (stereo unspecified),0,99,0
CCCn1c(NC(=O)[C@@H](NC(=O)c2cc(OC)cc(OC)c2)C(C)C)nc2ccccc21,0,0,0
CC(C)c1cccc(C(C)C)c1O,0,0,0
O=C(c1ccc2c(c1)N(Cc1ccccc1)C(=O)c1ccccc1S2=O)N1CCOCC1 (stereo unspecified),0,0,0
COc1ccc(Cl)cc1NC(=O)CCn1c(=O)oc2ccccc21,0,-,-
CC(C)C/C(O)=C/c1nc2cc(Cl)ccc2oc1=O,0,0,85
